46 compounds from PubChem BioAssay AID1851 (National Center for Advancing Translational Sciences (NCATS), 2009) can be followed below.

Molecules are shown by their SMILES. Hit rate of the full screen: of about 16,000 compounds, about 5,800 (36%) were called active. Another 23% or so got no clear call; they are omitted. Some of the results follow. A number with no mark means an inactive call. Calls follow the shape of the dose curve; as a rule, active = well fitted curve in the direction sought with a large enough effect; inconclusive = small, poorly fitted or top-dose-only effect, or effect the other way; inactive = no such curve, though single readings can be large or run the other way.
% is scaled to controls: 0 for no effect and ±100 for the full control effect.

Sequence of Cytochrome P450 2C19 (Homo sapiens) (P33261 whole entry, looked up): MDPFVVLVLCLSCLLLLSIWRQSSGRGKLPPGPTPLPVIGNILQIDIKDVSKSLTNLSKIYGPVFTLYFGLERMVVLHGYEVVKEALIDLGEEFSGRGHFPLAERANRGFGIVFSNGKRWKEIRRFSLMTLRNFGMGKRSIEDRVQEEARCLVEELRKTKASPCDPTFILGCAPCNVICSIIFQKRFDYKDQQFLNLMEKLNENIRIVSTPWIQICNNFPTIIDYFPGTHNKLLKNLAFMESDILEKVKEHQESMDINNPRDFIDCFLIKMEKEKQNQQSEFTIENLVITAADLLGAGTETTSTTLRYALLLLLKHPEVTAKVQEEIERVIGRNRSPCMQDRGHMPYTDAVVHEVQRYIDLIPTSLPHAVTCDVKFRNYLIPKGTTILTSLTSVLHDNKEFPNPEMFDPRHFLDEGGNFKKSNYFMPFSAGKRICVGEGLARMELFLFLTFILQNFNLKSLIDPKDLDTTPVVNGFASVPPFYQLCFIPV

This experiment addresses Cytochrome P450 2C19 (Homo sapiens) (UniProt P33261). Nature of the experiment: Cytochrome panel assay with activity outcomes. The settings on record: recombinant CYP, pro-luciferin dealkylation, luminescence, p450-cyp2c19; series mostly up to 57.1 µM; activity, negative = inhibition: at the top concentration.
As for `CCCNC(=O)OC[C@H]1O[C@@H](CCO/N=C2/[C@H]3O[C@@H]3[C@@H](O)[C@H]3[C@H]2CCn2c(=O)n(-c4ccccc4)c(=O)n23)C=C[C@@H]1Oc1ccc(OC)cc1`, the activity, negative = inhibition is -3.58% [at 11.4 µM].
Turning to `COc1ccccc1CNc1nc(-c2cccc(C#N)c2)nc2ccccc12`, the AC50 (commonly the concentration at which the activity in the assay is half-maximal) is 3.98 µM (active).
On the same count and under the same terms, the value for `Cc1ccc(/C=C2\Sc3ccccc3C2=O)s1` was 1.26 µM (active).
`CC(C)(CCc1nc2ccccc2[nH]1)C(=O)O`: the “activity, negative = inhibition” value is -0.413% [at 11.4 µM].
As for `CS(=O)(=O)c1ccccc1-c1nc(-c2cc(C(F)(F)F)cc(C(F)(F)F)c2)no1`, the “activity, negative = inhibition” value was -26.9%.
Same read-out and setting: the value for `COc1ccc(CC(=O)N2CCN(c3ccc(C4=NNC(=O)CC4C)cc3)CC2)cc1` (stereo unspecified) was -18.7%; that for `Cc1ccc(S(=O)(=O)NCc2ccccc2)cc1` was -39.9%.
Consider `Cc1ccc(S(=O)(=O)CCCS(=O)(=O)c2ccc(C)cc2)cc1`, for which the AC50 is 10 µM (active).
`COc1cc(C(=O)Oc2ccccc2/C=N/NC(=O)c2ccc(C)cc2)cc(OC)c1OC`: the AC50 was 0.398 µM (active).
As for `CCNC(=O)NC(=O)CSc1nc2ccccc2n1CC(C)C`, the AC50 is 5.62 µM (active).
On to `CSc1cccc(NC(=O)Nc2ccc(Cl)cc2)c1`, for which the AC50 is 2 µM (active).
As to `COc1cc(NS(C)(=O)=O)ccc1Nc1c2ccccc2nc2ccccc12`, the AC50 entry was “inactive”.
For `CC(=O)N1CCC2(CC1)CN(C(c1ccccc1)c1ccccc1)C2`, the “activity, negative = inhibition” value was 16.5%.
With `CCCNC(=O)OC[C@@H]1O[C@H](CCO/N=C\[C@@H](C)[C@H](OCc2ccccc2)C(C)C)C=C[C@@H]1Oc1ccc(OC)cc1`, the AC50 was 3.16 µM (active).
Still for that read-out and setting: the value for `Cc1ccccc1NC(=O)CSc1nc(N2CCCCC2)nc(N2CCCCC2)n1` was 0.355 µM (active).
For `COc1ccc(NC2=NC(=S)N(c3ccc(C)cc3)C23CCCCC3)cc1`, the “activity, negative = inhibition” value is 14.7%.
Regarding `COc1ccc(CNc2ncnc3ccc(-c4cccc(NS(C)(=O)=O)c4)cc23)c(OC)c1`, the AC50 is 2.51 µM (active).
With `Cc1cc(NC(=O)Nc2ccc(N(C)C)cc2)c2cc(F)cc(F)c2n1`, the AC50 is 15.8 µM (active).
For the compound `COC(=O)/C=C\CCc1coc(/C=C\CNC(=O)OC)n1`, the “activity, negative = inhibition” value was 31.7% [at 11.4 µM].
With `O=C(NC12CC3CC(CC(C3)C1)C2)C12CC3CC(C1)CC(n1cnc(Cl)n1)(C3)C2`, the AC50 was 8.91 µM (active).
Consider `CC(C)c1ccccc1-n1c(SCC(=O)N2CCN(c3ccccc3)CC2)nnc1-c1cccnc1`, for which the AC50 is 11.2 µM (active).
Regarding `Cc1nc2c(OCc3ccccc3)cccn2c1CC#N`, the AC50 result is “inactive”.
Same read-out and setting: then `CCCCC1(C)OC(=O)C(=Cc2ccc(N(CC)CC)cc2)C(=O)O1` (stereo unspecified), with 10 µM (active); and `O=C(COc1ccc(Cl)cc1Cl)N/N=C/CCc1ccccc1`, with 2 µM (active).
`Cc1nnc(-c2cccc(Br)c2)c2cn(-c3ccccc3Cl)nc12`: the AC50 was 1.78 µM (active).
As to `Cc1ccc(S(=O)(=O)NCCn2c(C)cc3ccccc32)cc1`, the AC50 is 1 µM (active).
Turning to `Cc1oc(C(C)(C)C)cc1C(=O)Nc1cccc(/C=C/C(=O)O)c1`, the “activity, negative = inhibition” value is -12.3%.
With `C/C(=N\NC(=O)c1[nH]c2c([N+](=O)[O-])cc(C)cc2c1-c1ccccc1)c1cccnc1`, the half-maximal activity concentration (AC50) is 4.47 µM (active).
On to `COCCn1c(=O)c(-c2cccc(C#N)c2)nc2cnc(N3CCN(C)CC3)nc21`, for which the “activity, negative = inhibition” value is 3.31%.
For the compound `CC(C)NC(=O)CC(=O)N/N=C/c1ccc(F)cc1`, the “activity, negative = inhibition” value was 23%.
`O=C(c1cc(C(F)(F)F)cc(C(F)(F)F)c1)N1CCC[C@@]2(CCN(c3ccccc3)C2)C1`: the “activity, negative = inhibition” value was -33.8%.
Still for that read-out and setting: the value for `C/C(CCN1CCCc2nc(C)c(C)cc21)=N\OC[C@@H](O)[C@@H]1O[C@@H]2OC(C)(C)O[C@@H]2[C@H]1O` was -36.9% [at 11.4 µM].
On to `O=C(Cn1nc(C(F)F)cc1C(F)F)N/N=C/c1ccc2c(c1)OCO2`, for which the AC50 was 1.58 µM (active).
For the compound `Cc1cc([N+](=O)[O-])c(C)c(Br)c1C`, the “activity, negative = inhibition” value was 8.85% [at 11.4 µM].
Still for that read-out and setting: then `CCOC(=O)C[C@@H](C(=O)OCC)[C@@H]1CCCCC1=O`, with -32.2% [at 11.4 µM].
As for `O=C(O)Cc1nn(Cc2ccc(Br)cc2F)c(=O)c2ccccc12`, the “activity, negative = inhibition” value was -24.3%.
For `O=C(c1c(O)c2ccc(Cl)cc2[nH]c1=O)C1CC1`, the “activity, negative = inhibition” value is 9.43%.
Regarding `COc1ccc(N(CC(=O)NCc2cccc(OC)c2)S(=O)(=O)c2c(C)noc2C)cc1`, the AC50 is 2 µM (active).
`COc1ccc(NC(=O)N2CC[C@@]3(CCCN(C(=O)c4ccc(OC)cc4)C3)C2)cc1`: the “activity, negative = inhibition” value is -13.8%.
Same read-out and setting: the value for `N[C@@H](Cc1ccnnc1)C(=O)O` was 35.8% [at 11.4 µM].
Still for that read-out and setting: then `CC(C)CN1CCCC2(CCN(C(=O)c3cnccn3)CC2)C1`, with -12.2%.
As to `CCOC(=O)N/N=C1/C[C@@H](O)[C@@H](O)[C@@H]2[C@@H]3C(=O)N(Cc4ccc5c(c4)OCO5)C(=O)[C@H]3CC[C@@H]12`, the activity, negative = inhibition was 4.88% [at 11.4 µM].
The same measure, in the same setting: the value for `O=C(CSc1nc2ccc([N+](=O)[O-])cc2s1)c1ccc2ccccc2c1` was -43.1% [at 11.4 µM].
For the compound `CCOC(=O)c1[nH]c2cc(OC)c(OC)cc2c1NC(=O)c1ccc2c(c1)OCO2`, the “activity, negative = inhibition” value is 19.5%.
Turning to `O=C(Nc1ccc(Cl)cc1Cl)c1cccc(N2C(=O)C=CC2=O)c1`, the AC50 was 3.98 µM (active).
In the case of `CCOC(=O)c1ccc(Cl)c(NC(=O)c2ccc(-c3ccccc3)cc2)c1`, the “activity, negative = inhibition” value was -23.7%.
